# Compounds with a hit are over-represented: about 6.8% of the library has one in this group of screens.
# KB-3-1 cytotox = KB-3-1 parental cell cytotoxicity | Potency, µM (titrated, usually from 46.1 µM), actives largely listed as cytotoxic | KB-3-1 viability, CellTiter-Glo ATP luminescence, 72 h | AID 1347075 | 1.4% of 400,000 active; also: nearly all actives have a fitted effect of over 60% in size
#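 Cells are dispensed, compounds pinned in, plates held at 37 °C for 72 h, then CellTiter-Glo is added and luminescence read after 10 minutes. Cell line: parental KB-3-1 in phenol-red-free DMEM, 10% FBS.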
# PINK1 expr mod = PINK1 expression modulation. Potency, µM (top dose mostly 76.6 µM), most hits filed as activators. 0.2% of 410,000 active. PINK1 immunofluorescence, high-content cytometry, 24 h. AID 624263; active = well fitted activation curve with a large enough effect; inconclusive = small, poorly fitted or top-dose-only effect; cell line not stated here; also: nearly all actives have a fitted effect of over 65% in size
#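 PINK1 protein level read as immunofluorescence by microplate cytometer in a fixed, stained stable cell line after 24 h exposure to five compound concentrations, with CCCP as control.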
# MCF10A rerep = induces DNA re-replication in MCF 10a normal breast cells. AID 624296. MCF 10A DNA re-replication, Hoechst nuclear intensity, 48 h. 2.9% of 350,000 active. Potency, µM (highest dose often 46.1 µM), actives largely listed as activators; also: nearly all actives have a fitted effect of over 50% in size
# KB-V1 cytotox = KB-V1 MDR subline cytotoxicity; AID 1347076; KB-V1 MDR cells viability, CellTiter-Glo, 72 h; 3.4% of 400,000 active; Potency, µM (highest dose often 46.1 µM), hits mostly cytotoxic; also: nearly all actives have a fitted effect of over 60% in size
#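 Luminescent ATP read-out (CellTiter-Glo, 10 min) measures survival of drug-selected KB-V1 MDR cells after 72 h, 37 degrees C compound exposure. Medium: phenol-red-free DMEM, 10% FBS. Values from fitted concentration-response curves.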
# SW480 rerep = induces DNA re-replication in SW480 colon adenocarcinoma cells; SW480 DNA re-replication, Hoechst DNA content imaging, 48 h; Potency, µM (titrated, usually from 46.1 µM), most hits filed as activators; 1.8% of 340,000 active; AID 624297; also: nearly all actives have a fitted effect of over 55% in size
#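 SW480 cells exposed to compounds for 48 hr at 37 C, 5% CO2, then Hoechst-stained 40 min. Nuclear DNA content imaged by fluorescence scanning (405 nm excitation, 500-530 nm emission); re-replication scored as increased high-intensity nuclei.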
# TSG101-PTAP inh = blocks PTAP/TSG101 interaction to inhibit HIV-1 budding; Q99816; Fluorescence polarization, FITC-PTAP peptide / Tsg101 binding; Potency, µM (highest dose often 115 µM), usual class: inhibitors; 340,000 tested, under 10 active; active = well fitted inhibition curve with a large enough effect in the main read-out, with a control signal flat, not every such curve was filed as active; inconclusive = small, poorly fitted or top-dose-only effect, or effect the other way, or a change in a side signal; inactive = no such curve, though single readings can be large or run the other way
# Target sequence (Q99816 whole entry, looked up): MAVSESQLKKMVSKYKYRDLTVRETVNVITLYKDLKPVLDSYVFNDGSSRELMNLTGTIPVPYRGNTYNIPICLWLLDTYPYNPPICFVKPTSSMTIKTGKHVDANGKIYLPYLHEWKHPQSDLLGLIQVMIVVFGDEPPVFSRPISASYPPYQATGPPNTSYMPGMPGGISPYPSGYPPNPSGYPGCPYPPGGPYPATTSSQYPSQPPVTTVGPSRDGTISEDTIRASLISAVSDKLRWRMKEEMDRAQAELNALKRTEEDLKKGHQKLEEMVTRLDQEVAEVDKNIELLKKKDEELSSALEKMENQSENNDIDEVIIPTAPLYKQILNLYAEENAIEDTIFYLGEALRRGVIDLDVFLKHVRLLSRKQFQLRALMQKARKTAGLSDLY
#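 Tsg101 binding domain (10 uM final) was mixed with compound and a FITC-labeled PTAP peptide (50 nM final) in HEPES pH 7.5 buffer with NaCl, Tween 20, EDTA and TCEP; fluorescence polarization was read after 20 min at r.t.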
# Hits are given with their value; - = inactive; ? = inconclusive; . = not tested or not shown; [ ] = dose if it differs, or a comment. Unless noted, calls follow the shape of the dose curve; as a rule, active = well fitted curve in the direction sought with a large enough effect; inconclusive = small, poorly fitted or top-dose-only effect, or another doubt; inactive = no such curve, though single readings can be large; an effect the other way counts as inactive or inconclusive.
SMILES,KB-3-1 cytotox,PINK1 expr mod,MCF10A rerep,KB-V1 cytotox,SW480 rerep,TSG101-PTAP inh
Cc1ccc(-c2nc(SCC(=O)Nc3cc(S(=O)(=O)N4CCCCC4)ccc3Cl)n[nH]2)cc1,?,31.6µM,?,16.4µM,-,-
CSc1nc2c([nH]1)c(=S)n(C)c(=O)n2C,-,-,-,-,-,-
CCc1ccc(-n2c(=O)c3sc4ccccc4c3n(CC(=O)N3CCCC3)c2=O)cc1,-,-,.,-,.,.
COc1ccc(C(=O)Nc2cccc(C(C)=O)c2)cc1S(=O)(=O)N1CCOCC1,-,-,-,-,-,-
O=S(=O)(c1ccc(Cl)cc1)N1CN(CC2CCCO2)c2nc3ccccc3nc21 (stereo unspecified),-,-,-,-,-,-
Cc1ccc(OCC(=O)N(C)CC(=O)Nc2ccc(F)cc2)c([N+](=O)[O-])n1,-,-,-,-,-,-
C#C[C@]1(O)CC[C@H]2[C@@H]3CCC4=CC(=O)CC[C@@H]4[C@H]3CC[C@@]21C,?,-,-,2.3µM,-,-
CC(C)C(=O)Nc1cccc(NC(=S)NC(=O)c2ccc(Cl)cc2)c1,?,-,?,2.9µM,-,-
O=C(O)/C=C/C(=O)Nc1ccc(Oc2ccccc2)cc1,-,-,-,-,-,-
Cn1nnnc1Sc1ncnc2scc(-c3ccccc3Br)c12,-,-,-,-,?,-
Cc1noc(C)c1CSCC(=O)N(C)CC(=O)Nc1ccc(Cl)c(Cl)c1,-,-,-,5.8µM,-,-
Cc1cc(NC(=O)/C=C/c2ccccc2Cl)n(-c2nc3ccccc3[nH]2)n1,?,-,16.4µM,?,?,-
CC(C)CC(=O)NC(=S)Nc1ccc(S(=O)(=O)N2CCCC2)cc1,-,-,-,?,-,-
O=S(=O)(Nc1cc(Sc2cccc3cccnc23)c(O)c2ccccc12)c1ccc(F)cc1,3.3µM,-,10µM,?,0.73µM,-
C=CCOC(=O)/C(=C/c1cccc2ccccc12)NC(=O)c1ccccc1,-,-,-,8.2µM,-,-
Cc1ccc(-n2cc(-c3ccccc3)c3c(N4CCOCC4)ncnc32)cc1,-,-,18µM,?,?,-
COc1cc([N+](=O)[O-])cc(/C=N/NC(=O)Cn2nccc2C)c1O,?,-,18.4µM,?,16.4µM,-
O=C(/C=C/c1cccnc1)Nc1cccc([S+](=O)([O-])Nc2ccccc2F)c1,-,.,.,-,.,.
COCCN(CC(=O)Nc1cccc(C)c1C)C(=O)C1CCN(S(=O)(=O)c2ccccc2)CC1,-,-,-,9.2µM,-,-
COc1ccc2c(=O)c(C)c(-c3ccccc3)oc2c1CN(C)C,.,.,-,.,-,.
COc1cc(/C=C/C(=O)O)ccc1O,-,-,?,-,?,-
Cc1cc(/C=C2/C(=O)N(C)C(=S)N2C)ccc1N1CCCC1,-,?,-,?,-,-
C=CC(=O)O,.,.,-,.,-,.
Cc1ccc(-c2nc3cc(C(C)C)ccc3o2)cc1NC(=O)c1cc2ccccc2o1,-,-,.,-,.,.
Cc1cc(N2CCOCC2)nc2ccc(NC(=S)N3CCCCC3C)cc12 (stereo unspecified),-,-,14.6µM,-,18.4µM,-
SMILES,KB-3-1 cytotox,PINK1 expr mod,MCF10A rerep,KB-V1 cytotox,SW480 rerep,TSG101-PTAP inh
COc1ccc(C(CC(=O)c2ccc(C)cc2)C(C#N)C#N)cc1OC (stereo unspecified),?,-,21µM,?,?,-
O=C1NC(CCc2ccccc2)C(=O)N1CCOc1ccccc1 (stereo unspecified),-,-,6.5µM,-,-,-
COC(=O)c1cc2sc(C)cc2n1CC(=O)Nc1ccc(C)cc1Cl,-,-,.,-,.,.
Cc1cc(/C=C2\C(=N)N3N=CSC3=NC2=O)c(C)n1Cc1ccccc1,-,-,29.1µM,-,-,-
O=C(c1ccc(Cn2c(=S)[nH]c3ccc(N4CCOCC4)cc3c2=O)cc1)N1CCN(c2ccc(F)cc2)CC1,-,-,4.61µM,?,-,-
COc1ccccc1Nc1nnc(SCC(=O)N2CCCC2)s1,-,-,-,13µM,-,-
O=C(NC1CCCC1)C(c1ccncc1)N(Cc1ccco1)C(=O)c1ccc(-c2ccccc2)[nH]1 (stereo unspecified),?,-,?,21µM,?,-
COc1cc2c(cc1O)CCN[C@@]21CS[C@H]2c3c(OC(C)=O)c(C)c4c(c3C(COC1=O)N1C2C2c3c(cc(C)c(OC)c3O)CC([C@@H]1O)N2C)OCO4 (stereo partly specified),.,.,-,.,-,.
O=C(Nc1ccc2ccccc2c1)c1ccccc1O,?,14µM,?,?,-,-
O=C(c1cccs1)N1CCN(Cc2ccccc2)CC1,-,-,-,-,-,-
O=C(C[C@H]1C[C@H](C(=O)N2CCOCC2)[C@@]2(CCC3CCCC3)c3[nH]c4cc(-c5ccco5)ccc4c3CCN2C1=O)NCCN1CCOCC1,?,-,?,-,?,-
C[C@H]1CN([C@@H](C)CO)S(=O)(=O)c2ccc(C#Cc3ccccn3)cc2O[C@H]1CN(C)Cc1ccc(F)cc1,-,-,.,-,.,.
CC/C(=C(/CC)c1ccc(O)cc1)c1ccc(O)cc1,-,-,24µM,?,?,-
Cc1nn(-c2ccccc2)c2c1N(CCCC(=O)NCc1ccc(Cl)cc1)C(=O)CS2,-,-,.,-,.,.
Cc1ccc(/C=N/NC(=O)c2ccc3ccccc3c2)s1,5.8µM,-,4.6µM,?,4.1µM,-
COc1ccc(-c2nc(NC(=O)c3ccccc3)sc2-c2ccc([N+](=O)[O-])cc2)cc1,-,-,13µM,?,-,-
Cc1cc(N2CCN(C)CC2)nc2ccc(NC(=S)N3CCCCC3)cc12,-,-,18.4µM,-,?,-
COc1cc(CC(=O)OCC(=O)c2ccc3c(c2)OCCO3)cc(OC)c1OC,1µM,-,1.3µM,0.73µM,3.3µM,-
CCOc1ccc(CCNC(=O)Cc2ccc(NC(=O)C3=C(C)OCCS3)cc2)cc1,-,-,-,-,-,-
CS(=O)(=O)N(CC(=O)N1CCN(c2ccc(F)cc2)CC1)c1cccc(Cl)c1,-,-,-,9.2µM,-,-
O=C(/C=C/c1ccccc1)N1CCN(Cc2cc(=O)n3nc(-c4ccccc4)sc3n2)CC1,.,-,.,.,.,.
CCOC(=O)c1cnn(CCOC(=O)c2ccccc2)c1NC(=O)c1ccccc1,-,-,-,10µM,-,-
CC(=O)C1=C(C)NC(SCc2cccc([N+](=O)[O-])c2)=C(C#N)C1c1ccco1 (stereo unspecified),-,-,-,10µM,?,-
O=[N+]([O-])c1cc(/C=N/OCc2c(Cl)cccc2Cl)ccc1N1CCOCC1,?,-,?,13µM,?,-
O=C(NCC(=O)N1CCN(Cc2ccccc2)CC1)c1cc(Cl)cc([N+](=O)[O-])c1,23.1µM,-,-,?,-,-
Cc1ccc(CN2COc3ccc4c(-c5ccccc5)cc(=O)oc4c3C2)cc1,-,-,.,-,.,.
CCOC(=O)c1c(SCC(=O)Nc2nc3ccc(C)cc3s2)nc(=O)[nH]c1C,-,-,.,?,.,.
CCOc1ccc(C=NNC(=O)c2cccc3ccccc23)cc1OCC,-,-,-,23µM,-,-
CCn1nc(-c2ccccc2C)nc2c(=O)n(C)c(=O)nc1-2,?,-,.,?,.,.

# Bioassay records deposited in PubChem BioAssay by National Center for Advancing Translational Sciences (NCATS).
